Bioassay records (PubChem)
KCNQ2 pot: potentiators of rat KCNQ2 potassium channel. Potassium voltage-gated channel subfamily KQT member 2 (Rattus norvegicus), O88943. B-score at 10 µM. 0.54% of 310,000 active. CHO-K1 KCNQ2, FluxOR thallium flux fluorescence; stronger effect = higher value;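 active means fluorescence ratio B-score at least 3 SD of library B-scores, with initial fluorescence B-score within 3 of them, cut at about 5.3 in these data; same plate scores as AID 2156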;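 further: B-score of peak minus minimum over baseline fluorescence ratio after K+ and Tl+ stimulus; positive B-score means potentiation of KCNQ2 with more thallium influx and brighter signal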
Target sequence (O88943 whole entry, looked up): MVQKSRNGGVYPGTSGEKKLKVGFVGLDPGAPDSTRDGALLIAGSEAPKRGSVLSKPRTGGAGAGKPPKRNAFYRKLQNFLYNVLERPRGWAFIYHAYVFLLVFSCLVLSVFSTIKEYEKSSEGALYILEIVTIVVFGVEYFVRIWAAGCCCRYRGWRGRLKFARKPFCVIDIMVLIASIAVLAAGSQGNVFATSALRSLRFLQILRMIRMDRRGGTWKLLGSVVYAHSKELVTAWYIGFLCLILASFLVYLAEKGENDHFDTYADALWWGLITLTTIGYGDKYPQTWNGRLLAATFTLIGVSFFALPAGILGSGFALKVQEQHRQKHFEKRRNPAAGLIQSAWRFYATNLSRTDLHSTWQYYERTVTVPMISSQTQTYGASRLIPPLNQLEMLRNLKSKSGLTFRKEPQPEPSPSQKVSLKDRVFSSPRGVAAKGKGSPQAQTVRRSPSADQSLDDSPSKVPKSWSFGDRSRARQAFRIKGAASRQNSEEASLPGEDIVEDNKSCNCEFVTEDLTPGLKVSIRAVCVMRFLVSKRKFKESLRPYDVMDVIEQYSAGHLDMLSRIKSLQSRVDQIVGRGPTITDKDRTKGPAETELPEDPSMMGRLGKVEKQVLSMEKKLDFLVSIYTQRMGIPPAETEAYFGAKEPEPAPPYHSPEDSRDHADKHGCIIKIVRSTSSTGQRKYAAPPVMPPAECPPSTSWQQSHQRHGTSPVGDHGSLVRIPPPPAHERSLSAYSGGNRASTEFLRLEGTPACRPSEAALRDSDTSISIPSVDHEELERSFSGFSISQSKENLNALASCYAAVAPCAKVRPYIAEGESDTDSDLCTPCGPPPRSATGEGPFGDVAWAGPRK
KCNQ2 inh: rat KCNQ2 potassium channel inhibitors, primary screen, cell-based, CHO-K1, FluxOR thallium flux, B-score; 1.1% of 310,000 active; B-score at 10 µM; AID 2156, 2009; Potassium voltage-gated channel subfamily KQT member 2 (Rattus norvegicus), O88943; 20 min; stronger effect = lower value;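 active means fluorescence ratio B-score at most minus 3 library SDs, with starting brightness B-score within 2 library SDs, cut at about -5.5 in these data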
Starred values were filed as active, the others as inactive; i = inactive; · = not tested or not shown. This is a sample that favours compounds with a hit; in the whole collection about 1.6% have one here.

SMILES | KCNQ2 pot | KCNQ2 inh
O=C(COc1ccccc1Cl)NCC(c1cccs1)N1CCOCC1 (centres undefined) | · | i
O=C(c1ccco1)N1CCCN(Cc2nc(-c3ccc4c(c3)OCO4)no2)CC1 | 1.6 | i
CC(C)CNC(=O)C(=O)NCC1CCCN1S(=O)(=O)c1cccs1 (centres undefined) | · | i
Cc1ccccc1-c1nc(CS(=O)CC(=O)NCc2ccccn2)c(C)o1 (centres undefined) | · | i
CSc1ccc(/C=N/N2CCN(Cc3ccccc3)CC2)cc1 | · | i
Cc1ccc(C(=O)N2c3ccc(F)cc3CCC2C)o1 (centres undefined) | · | i
COc1ccc(CN2CCC(n3nccc3NC(=O)CCc3ccccc3)CC2)c(C)c1C | 1.8 | i
Cc1cccc(/C=C2\Sc3ccc(C(=O)N4CCC(C)CC4)cc3N(C)C2=O)c1 | -6.5 | -6.5*
COc1ccc(C(=O)CCS(=O)(=O)c2ccc(C)cc2)cc1 | -6.4 | -6.4*
COc1ccc(CC(=S)NCCc2ccccc2)cc1 | -6 | -6*
CCc1nc(SCC(=O)c2cccs2)c2oc3ccccc3c2n1 | 4.5 | i
CC(C)OC(=O)/C(=C\c1ccccc1)NC(=O)c1ccccc1 | -5.6 | -5.6*
COC(=O)[C@@H](NC(=O)Nc1cccc(Br)c1)C(C)C | · | i
CC(CCc1ccccc1)NC(=O)CN1CCc2ccccc2C1 (centres undefined) | -5.8 | -5.8*
CCCCCCNc1nc(NCc2ccco2)nc(OCC)n1 | -6.1 | -6.1*
N#Cc1c(C(F)(F)F)cc(-c2ccc(Cl)c(Cl)c2)nc1SCCN1CCOCC1 | 0.12 | i
CCOC(=O)N1CCN(c2nc(N(c3ccccc3)c3ccccc3)nc(-n3ccnc3)n2)CC1 | -6 | -6*
Cc1ccc(C(C)(C)NC(=O)C2CCC(=O)N(Cc3ccccc3F)C2)cc1 (centres undefined) | 1.4 | i
Cc1ccc(-c2cc(C(F)F)n3ncc(C(=O)N4CCc5ccccc5C4)c3n2)cc1 | · | i
Nc1ccc(C(=O)Nc2ccccc2C(=O)O)cc1 | 0.33 | i
Cc1cccc(NC(=O)CSc2nnc(CNC(=O)c3ccco3)n2C)c1C | · | i
Cc1ccc(C(=O)Nc2ccccc2-c2ccccc2)cc1S(=O)(=O)Nc1cccc(C)c1C | -7.9 | -7.9*
COC(=O)NC1CCC(NC(=O)OC)CC1 (centres undefined) | · | i
NC(=O)CC(NC(=O)Cc1ccc(Br)cc1)c1ccc(NCc2ccc(F)cc2)c([N+](=O)[O-])c1 (centres undefined) | 1.6 | i
C=CCN(c1ccccc1)S(=O)(=O)c1cccc(C(=O)OCC(=O)NCCOC)c1 | 1.3 | i
SMILES | KCNQ2 pot | KCNQ2 inh
Cc1cccc(COCC(Cc2ccccc2)N2CCN(C(=O)c3cc(Cl)cc(Cl)c3)CCC2=O)c1 (centres undefined) | · | i
CCOC(=O)/C=C1/N(C)c2ccccc2C1(C)C | 1.9 | i
CCOCCn1c(CN2CCc3ccccc3C2)nc2c1c(=O)n(C)c(=O)n2C | · | i
CCc1nc2ccccc2c(C(=O)OCC(=O)C(C)(C)C)c1C | 0.32 | i
COc1ccc(CCNc2nc(C)nc3c2oc2ccccc23)cc1OC | -5.6 | -5.6*
CCc1ccc(OCC(=O)Nc2ccncc2)c(Br)c1 | 3.2 | i
COc1ccc(CCC(=O)N2CCN(C(=O)c3ccccc3)CC2)cc1 | 0.88 | i
CS(=O)(=O)N(CC(=O)N1CCN(C(c2ccccc2)c2ccccc2)CC1)C1CCCCC1 | 2.1 | i
COc1ccc(/C=N/NC(=O)c2ccc[nH]2)cc1 | -6.1 | -6.1*
CCOc1ccc2nc(N3CCCCCC3)sc2c1 | 1 | i
N#CCc1nc2ccccc2c(=O)[nH]1 | 2.2 | i
COc1cc(-c2nc(-c3ccc4c(c3)-c3ccccc3S4(=O)=O)c(-c3ccccc3)[nH]2)cc(OC)c1OC | -7 | -7*
Cc1ccc(C(=O)Nc2cccc3ccccc23)cc1 | 0.99 | i
COC(=O)c1ccc2c(=O)n(CCN3CCOCC3)c(SCC(=O)Nc3ccccc3Cl)nc2c1 | -6.2 | -6.2*
N/C(=N\OC(=O)c1cccc2ccccc12)c1ccncc1 | · | i
CC(C)CNC(=S)N1CCN(C(c2ccccc2)c2ccccc2)CC1 | -5.9 | -5.9*
CCCCN(C)CCn1c(=S)[nH]c2cc(OCC)c(OCC)cc2c1=O | 5.4* | i
Cn1nc([N+](=O)[O-])c(C(C#N)c2ccccn2)c(Cl)c1=O (centres undefined) | -5.8 | -5.8*
COc1cc2nc(CCc3ccccc3)oc(=O)c2cc1OC | 1.5 | i
Cc1c(C(=O)N2CCN(Cc3ccccc3)CC2)oc2c1C(=O)CCC2 | 1.7 | i
CCOC(=O)C1=C(c2ccccc2)N(C)C(=O)NC1c1ccc(OC(F)F)c(OC)c1 (centres undefined) | -5.6 | -5.6*
O=C(N/N=C/c1ccc(O)c(Br)c1)c1cc2c(ccc3ccccc32)o1 | · | i
O=C(c1ccc2c(c1)OCO2)N(Cc1ccco1)C1(C(=O)NC2CCCCC2)CCCCC1 | -7.3 | -7.3*
O=C1N=c2ccccc2=C1c1c(O)[nH]c2c(C(F)(F)F)cccc12 | · | i
Cc1ccc(S(=O)(=O)N2CCN(c3nc4ccccc4nc3-n3nc(C)cc3C)CC2)cc1 | -6 | -6*
SMILES | KCNQ2 pot | KCNQ2 inh
CCC(=O)N1CCN(c2cc(N3CCCC3)c(F)cc2[N+](=O)[O-])CC1 | 0.05 | i
CC(C)(c1ccccc1)c1ccc(OCC(O)CNC2CCN(Cc3ccccc3)CC2)cc1 (centres undefined) | -8.3 | -8.3*
COc1ccc(CN2CCN(Cc3cccc(Oc4ccccc4)c3)CC2)c(OC)c1OC | -7.5 | -7.5*
CCOC(=O)CSc1nnc(-c2cc(OC)c(OC)c(OC)c2)o1 | 0.1 | i
O=C(COc1ccc2c(c1)OCO2)Nc1ccccc1F | · | i
O=C(c1cc(C(=O)NCCc2ccccc2)c(=O)n(CCc2ccccc2)c1)c1cc(Cl)ccc1O | -6.4 | -6.4*
Cc1ccc(NC(=O)CN(c2ccccc2)S(=O)(=O)N(C)C)cc1C | · | i
c1ccc2c(NCC3CCCO3)nc(N3CCCCC3)nc2c1 (centres undefined) | 0.09 | i
CCc1ccc(-c2cc(C)no2)cc1S(=O)(=O)N1CCC(C)CC1 | · | i
Cc1ccc(NS(=O)(=O)c2ccc(C(=O)NCCCN3CCCC3=O)cc2)cc1 | 0.16 | i
COc1ccccc1OCC(=O)NCCNC(=O)COc1ccccc1OC | · | i
COc1ccccc1CN(C)C(=O)c1ccccc1Sc1ccccc1C#N | · | i
O=C(COc1ccccc1)Nc1cc(C(F)(F)F)ccc1N1CCCC1 | · | i
Cc1ccc(CNC(=O)CCCC(=O)c2ccccc2)cc1 | · | i
CCOC(=O)C1=C(C)NC(C)=C(C(=O)OCC)C1/C=C/c1ccccc1OC | 1.3 | i
C[n+]1c2n(c3ccccc31)N=C(c1cc(C(C)(C)C)c(O)c(C(C)(C)C)c1)CS2 | -6.6 | -6.6*
O=C(Nc1ccccc1N1CCCCC1)c1ncoc1-c1cccc(F)c1 | -5.8 | -5.8*
CCCCc1cc(=O)oc2c(C)c(OCC(=O)NCC3CCC(C(=O)O)CC3)ccc12 (centres undefined) | 1.6 | i
COc1ccc2oc(C(=O)OCC(=O)Nc3ccc(NC(C)=O)cc3)c(C)c2c1 | · | i
CCn1ccnc1CN(C)C(=O)C1CCC(=O)N(Cc2cccc(F)c2)C1 (centres undefined) | · | i
